Several values for one entry are separate records, joined by “and”; a condition that tells them apart may be missing. Identical values can stand only once. Whole data set: some 110,000 compounds, median “z-score” near -0.1, cut for the highest 2% near 2. For the sample, the highest values were picked, then their nearest neighbours and some compounds at random. Activity calls are given as the source filed them.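 How the source made its calls: active means z-score in the third read window above 3 or below -3; inactive means the rest.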
molecular target: Metabotropic glutamate receptor 8 (Rattus norvegicus) (UniProt P70579); experiment: rat mGluR8 modulators via GIRK flux, primary screen, cell-based, thallium flux, HTS (AID 488969); conditions: HEK293 rat mGluR8, GIRK (G protein-gated inwardly rectifying potassium channel) thallium flux, FluoZin2; at 10 µM; stronger effect = higher value; submaximal glutamate (EC20) added with thallium
Sequence (P70579 whole entry, looked up): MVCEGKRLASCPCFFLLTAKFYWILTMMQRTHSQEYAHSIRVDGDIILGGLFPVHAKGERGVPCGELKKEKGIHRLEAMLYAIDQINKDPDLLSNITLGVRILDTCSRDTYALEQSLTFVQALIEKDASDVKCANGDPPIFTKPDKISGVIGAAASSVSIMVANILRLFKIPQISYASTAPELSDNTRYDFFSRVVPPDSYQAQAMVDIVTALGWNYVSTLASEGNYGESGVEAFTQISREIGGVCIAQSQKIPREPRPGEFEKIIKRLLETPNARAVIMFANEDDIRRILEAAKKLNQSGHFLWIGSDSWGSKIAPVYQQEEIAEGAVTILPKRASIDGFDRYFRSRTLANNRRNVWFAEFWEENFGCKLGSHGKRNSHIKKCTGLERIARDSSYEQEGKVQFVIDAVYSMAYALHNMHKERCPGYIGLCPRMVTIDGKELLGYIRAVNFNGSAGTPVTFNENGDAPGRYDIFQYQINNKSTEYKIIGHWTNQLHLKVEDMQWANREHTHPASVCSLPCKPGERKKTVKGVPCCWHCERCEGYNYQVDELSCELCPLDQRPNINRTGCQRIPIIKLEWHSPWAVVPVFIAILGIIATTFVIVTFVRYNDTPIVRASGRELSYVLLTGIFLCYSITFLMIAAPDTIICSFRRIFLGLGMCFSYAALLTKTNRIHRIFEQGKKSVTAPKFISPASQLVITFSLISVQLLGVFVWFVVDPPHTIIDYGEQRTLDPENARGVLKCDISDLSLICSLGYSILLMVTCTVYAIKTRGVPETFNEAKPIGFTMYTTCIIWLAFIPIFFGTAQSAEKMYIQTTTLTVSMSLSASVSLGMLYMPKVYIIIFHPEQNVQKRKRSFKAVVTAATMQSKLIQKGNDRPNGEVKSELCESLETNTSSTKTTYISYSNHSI

SMILES	z-score
S=c1[nH]nc(-c2ccccc2)n1/N=C/c1cccs1	0.587
Cc1ccc(N2C(=O)C3CC(c4ccccc4)=C4C5C=CC(C6C(=O)N(c7ccc(C)cc7)C(=O)C56)C4C3C2=O)cc1 (stereo not given)	-0.0459
Cc1ccc(CC2CC(=O)N(c3nc4ccccc4n3C)C2=O)cc1 (stereo not given)	-0.156
Cc1cccc(NC(=O)COc2ccc(Br)cc2)n1	-0.0989
COC(=O)C1CCN(C(=O)COc2cc3sc(C)nc3c3sccc23)CC1	-1.34
CC(=O)c1c(C(C)=O)c(C)n(CCCCn2c(C)c(C(C)=O)c(C(C)=O)c2C)c1C	-0.0757
O=C(NC1CCCC1)C(c1ccccc1)N(C(=O)c1ccno1)c1ccccc1 (stereo not given)	0.315
Fc1ccc(CSc2nc3ccccc3[nH]2)c2ccccc12	10.7 (active)
CC(/C=C\c1cccnc1)=C/C(=O)O	-0.175 and 6.26 (active)
C=CCn1c(N)c(C(=O)NCc2ccco2)sc1=S	0.688
O=C(/C=C/c1ccccc1)c1cc(Br)ccc(=O)c1O	14 (active)
CC(/C=N/n1c(COc2ccccc2)n[nH]c1=S)=C\c1ccccc1	1.93
Cc1ccc(OCC(=O)Nc2sc3c(c2C#N)CCC3)cc1C	-0.0369
CCCCCCCC(=O)NNC(=O)c1ccc([N+](=O)[O-])cc1	-0.209
CC1=C(C(=O)Nc2ccc(F)cc2)C(c2ccc(C)o2)C2=C(CC(C)(C)CC2=O)N1 (stereo not given)	0.288
COc1cc(OC)nc(NC(=O)CSc2nnc(-c3ccccc3)n2C2CCCCC2)n1	-0.277
COc1ccccc1C(=O)COC(=O)c1ccccc1OCC(=O)Nc1ccc(SC(F)F)cc1	1.1
CCc1nnc(NC(=O)CSc2nnc(-c3c[nH]c4ccccc34)n2CC)s1	5.79 (active)
CN(C)c1ccc(/C=C/c2nnnn2-c2ccccc2)cc1	-0.556
COCCNC(=O)c1cc(-c2ccc3c(c2)OCO3)on1	0.152
CC(=O)NCCOc1ccc2oc3ccccc3c2c1	-0.506
COc1ccc(-c2csc(Nc3cccnc3)n2)cc1OC	-0.0895
CC1(C)Cc2nc3sc4c(SCC(=O)NCc5ccccc5)ncnc4c3cc2CO1	2.31
Cc1oncc1C(=S)Nc1ccccc1	12.4 (active)

SMILES	z-score
O=C(NNc1c2ccccc2nc2ccccc12)c1ccc(O)cc1O	0.0188
Cc1cccc(NC(=S)NCCc2c[nH]c3ccccc23)c1	0.201
CC(=O)C1=C(C)NC(SCc2ccc(C#N)cc2)=C(C#N)C1c1ccco1 (stereo not given)	5.85 (active)
Cc1cc(C)c(S(=O)(=O)N(C)CC(=O)N2CCCCC2)c(C)c1	0.255
CCCN1CCC(NC(=O)Nc2ccccc2C(=O)OC)CC1	-0.336
O=C(Nc1nc2c(s1)CCCC2)c1cccs1	0.315
Cc1nnc(NC(=O)CCC(=O)NCc2cccs2)s1	-0.0957
CCc1nnc(NC(=O)c2ccc(S(=O)(=O)N3CCc4ccccc4C3)cc2)s1	-0.158
CCN(c1c(C)n(C)n(-c2ccccc2)c1=O)S(C)(=O)=O	0.17
Cc1ccc2nc(SCC(=O)N3CCOCC3)[nH]c2c1	0.844
COc1cccc(-c2nc(=S)c3c(n2Cc2ccco2)CCCC3)c1	0.708
S=C(c1ccccc1)N1CCCc2ccccc21	-0.863
Cc1oc(/C=N/NC(=O)CN(c2ccccc2Br)S(C)(=O)=O)cc1Br	-0.262
CC(CCc1ccccc1)NC(=O)C(=O)Nc1ccccc1 (stereo not given)	-0.109
Cn1c(SCC(=O)c2ccc(F)cc2)nnc1-c1ccccc1N	-0.0125
Fc1ccc2[nH]c3c(NCCN4CCOCC4)ncnc3c2c1	0.07
CCCCNC(=O)CSc1nc2ccccc2c(=O)n1Cc1ccc2c(c1)OCO2	0.908
O=C1NC(=O)C2(COC(c3cccnc3)OC2)S1 (stereo not given)	2.49
CCn1c(O)c(N=NC(=O)CNc2cccc(C)c2)c2ccccc21	1.4
COc1ccc(-c2nc(N)n(C(=O)c3ccc(C)cc3)n2)cc1	0.106
O=C(NC(=S)Nc1ccccc1N1CCCCC1)c1ccc(-c2cccc([N+](=O)[O-])c2)o1	0.681
NS(=O)(=O)c1ccc(N2N=C(c3ccccc3)CC2c2cccc(F)c2)cc1 (stereo not given)	0.17
Cc1cc(C2=NNC(=NCc3ccccc3)SC2)c(C)n1-c1c(C)n(C)n(-c2ccccc2)c1=O	-0.278
COc1ccc(-c2csc(Nc3ccc(S(N)(=O)=O)cc3)n2)cc1	-0.213

SMILES	z-score
CCOC(=O)C1CCCN(C(=O)c2ccccc2SCCOC)C1 (stereo not given)	0.188
NC1=NC(=O)/C(=C/c2cccs2)S1	-0.848
O=C(COc1ccc(Br)cc1CO)Nc1ccccc1F	-0.0395
Cc1ccc(NC(=O)COC(=O)CCC(=O)c2ccc(Cl)cc2)cc1S(=O)(=O)N(C)C	3.92 (active)
COc1ccccc1C1(CCNS(=O)(=O)c2ccc(C)cc2)CCOC(C(C)C)C1 (stereo not given)	-0.293
COc1cc(NC(=O)c2ccc(-c3ccc(Br)cc3)o2)ccc1NC(=O)C(C)C	0.116
O=C(Cc1cccs1)Nc1nc2c(ccc3ccccc32)s1	0.34
Cc1cccc(NC(=S)NC(=O)c2cccs2)n1	5.04 (active)
Nc1nc(NCc2ccccc2)nc(NCc2ccccc2)c1[N+](=O)[O-]	-0.14
COc1ccc(C(=O)Cn2c(Br)nc3c2c(=O)n(C)c(=O)n3C)cc1OC	-0.137
CC(C)/C=N/NC(=O)c1ccc(Cl)cc1	-0.254
Cc1ccc(S(=O)(=O)NCCCCC(NC(=O)OC(C)(C)C)C(=O)O)cc1 (stereo not drawn) (tested in a mixture with another compound)	-0.148
c1ccc(CN2C3=NCCCN3c3ccccc32)cc1	2.93
N#Cc1cc2cc3c(cc2nc1N1CCOCC1)OCO3	-0.918
Cc1ccc(NC(=O)CN(C)C(=O)CCOc2ccccc2C)cc1	1.66
Cn1c(=O)c2c(ncn2CC(=O)N/N=C/c2ccc(Br)s2)n(C)c1=O	2.47
CCCCNC(=O)CCn1c(=O)c2ccccc2n(Cc2ccc(F)cc2)c1=O	-0.407
CCOc1ccccc1OCCCC(=O)Nc1sccc1C(N)=O	0.813
Cc1cccc(N2CCN(C(=O)Cn3nc(Cc4ccncc4)c4ccccc4c3=O)CC2)c1C	-0.488
Cc1ccc(C)c(NC(=S)NNC(=O)c2csc(C)c2C)c1	2.09
CC(C)OCCCNC(=O)c1ccc(Br)cc1	0.954
COc1cc(-c2nnc(SCC(=O)N3CCCC3)o2)cc(OC)c1OC	2.2

Reference: PubChem BioAssay AID488969 (Vanderbilt High Throughput Screening Facility, 2010)
